Results taken from publication PMC5540273 (PLoS ONE, 2017).

These compounds were tested on DMPK. Conditions: concentration: 1 μM, replicates: in singlicate; n = 1.
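Also: KINOMEscan kinase panel screen.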

Compound	%Inh
COc1cc2ncnc(Nc3cccc(Br)c3)c2cc1OC.Cl [GI230329]	6%
CS(=O)(=O)CCNCc1nc(-c2ccc3ncnc(Nc4ccc(OCc5ccccc5)c(Cl)c4)c3c2)cs1.Cl [GW582764]	0%
COc1ccc2cc(-c3nc(-c4ccccc4C(C)C)[nH]c3-c3ccncc3)ccc2c1 [SB-660566]	0%
COc1ccc(Nc2nccc(N3CCC(NC(=O)C(C)c4ccc(Cl)cc4)CC3)n2)cc1 (stereo not shown) [GSK1379812]	1%
Cc1ccccc1-c1cc(-c2c[nH]nc2-c2ccccn2)ccn1 [GW680061]	0%
CC[C@@H]1CO[C@H](C(=O)Nc2ccccc2)CN1c1cc(-c2ccc3c(N)n[nH]c3c2)nc(NC)n1 [GSK2376236]	0%
O=C1NC(=O)C(c2ccc(Cl)cc2)=C1Nc1cccc(Cl)c1 [SB-317651]	0%
Cc1c(Cn2c3ccccc3n3c(=O)cc(N4CCOCC4)nc23)cccc1C(F)(F)F [GSK2306394]	0%
Cc1ccc(NC(=O)Nc2ccccc2F)cc1-c1ccc(C(=O)Nc2ccncc2)cc1 [GSK1398477]	3%
O=c1cc(N2CCOCC2)nc2n(Cc3cccc(Cl)c3Cl)c3ccccc3n12 [GSK2299009]	10%
CC(=O)c1c(C)c2cnc(Nc3ccn(C)n3)nc2n(C2CCCC2)c1=O	0%
COc1cccc(CNC(=O)NC2CCN(c3ccnc(Nc4ccc(F)cc4)n3)C2)c1 (stereo not shown) [GSK1379723]	0%
CC(=O)c1c(C)c2cnc(Nc3ccc(N4CCNCC4)cn3)nc2n(C2CCCC2)c1=O	15%
